From PubChem
A selection: hits, their analogues and other compounds. The true share with any hit is near 0.52%.
Sa growth inh: blocks Staphylococcus aureus growth; actives 0.53% (n = 170,000); relative growth, % (test concentration not listed); S. aureus RN4220 growth, OD600, 20 h, 42 °C; active compounds read low;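 active = relative growth at most 50% at the other temperature and 20+ points below 30 °C, or under 10% at both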
S aureus helic: S. aureus DNA helicase inhibition; AID 485395; actives 0.05% (n = 120,000); inhibition, % (test concentration not listed); purified S. aureus helicase, fluorescence unwinding assay; in the data active = inhibition above about 25%, passing the limit was not always enough
Large screens that a line does not name were inactive.

CCS(=O)(=O)c1ncc(Cl)c(C(=O)Nc2c(C(=O)Nc3cccc(C)c3)oc3ccccc23)n1	none (no result: S aureus helic)
COc1cccc(CNc2ccc3c(c2)ncn3C2CCCCC2)c1	Sa growth inh 0.1
O=C1C(Nc2ccccc2)=C(n2nnc3ccccc32)C(=O)c2ccccc21	none
NC(=O)c1ccccc1NC(=O)Nc1ccccc1	none
O=C(NCCN1CCOCC1)Nc1c[nH]c2ccccc2c1=O	none
CN[C@@H]1[C@@H](O[C@H]2O[C@H](CO)[C@@H](N)[C@H](O)[C@H]2O)O[C@H]2C[C@@H](N)[C@H](O[C@H]3[C@H](O)[C@@H](O)[C@H](N)C[C@@H]3N)O[C@@H]2[C@@H]1O	none (no result: S aureus helic)
CC(=O)O[C@H]1C[C@@]2(C)[C@@H](C[C@@H](O)C3[C@]2(C)CC[C@H]2[C@H](C)[C@H](O)CC[C@]32C)/C1=C(/CCC=C(C)C)C(=O)O (some centres undefined)	Sa growth inh 0.6 (no result: S aureus helic)
CC(NC(=O)c1cc2sccc2s1)c1ccccc1 (centres undefined)	none (no result: S aureus helic)
CSc1ccc(-c2nc(CSCC(=O)N(C)Cc3ccccc3)c(C)o2)cc1	none
CCCSc1nc2c3ccccc3ncn2n1	none
CO[C@H]1C[C@H](O[C@H]2[C@H](C)[C@@H](O[C@@H]3O[C@H](C)C[C@H](N(C)C)[C@H]3OC(C)=O)[C@@H](C)C[C@@]3(CO3)C(=O)[C@H](C)[C@@H](OC(C)=O)[C@@H](C)[C@@H](C)OC(=O)[C@@H]2C)O[C@@H](C)[C@@H]1OC(C)=O	Sa growth inh 3.7 (no result: S aureus helic)
NC(=O)c1nc2n(c1N)CCCC2	none
Cn1nnnc1SCC(=O)NN1C(=O)NC(C)(c2ccccc2)C1=O (centres undefined)	none
Clc1ccc(CSc2nnc(Cc3cccs3)n2C2CC2)cc1Cl	none
CN(C)S(=O)(=O)c1ccc(C(=O)Nc2c(C(=O)Nc3ccccc3F)oc3ccccc23)cc1	none
CC1CCC2C(O1)c1ccccc1OC2(C)C (centres undefined)	none
COc1cccc(CSc2nnc(Cc3cccs3)n2C2CCCCC2)c1	Sa growth inh 5.8
CC(=O)Nc1ccc2c(c1)OCO2	none
COC(=O)c1ccc(O)c(Sc2cc(C(=O)OC)ccc2O)c1	Sa growth inh 1.9
O=C1C(=Nc2cccnc2)c2ccccc2N1Cc1ccccc1	none
CCCCN1COc2ccc3c4c(oc3c2C1)C(=O)c1ccccc1C4=O	S aureus helic 51
CS(=O)(=O)c1ncc(Cl)c(C(=O)Nc2cccc(Cl)c2)n1	Sa growth inh 0.2
O=S(=O)(c1ccc(OC(F)(F)F)cc1)N1CCN(S(=O)(=O)c2cccs2)CC1	none
CCCCCCCCCCCCCCCC(=O)O[C@@H]1[C@@H](O)[C@@H](O)[C@@H](C(NC(=O)[C@@H]2C[C@@H](CCC)CN2C)C(C)Cl)O[C@@H]1SC (some centres undefined)	none (no result: S aureus helic)
CCN(CC)S(=O)(=O)c1cc(C(=O)Oc2ccc3c(c2)OCO3)ccc1C	Sa growth inh 43.7
S=c1n(CN2CCCC2)nc2sc3ccccc3n12	Sa growth inh 39
CC(C)C1Cc2c(sc3c2c(=O)n(CCc2ccccc2)c2n[nH]c(=S)n32)CO1 (centres undefined)	none
CC1CC(C)CN(c2ccc(NC(=O)c3ccc(Cl)cc3)cc2C(=O)O)C1 (centres undefined)	none (no result: S aureus helic)
CCC(=O)Nc1nc2c(s1)CSc1ccccc1-2	Sa growth inh 6.6
CC(C)(C)c1nnc(SCC(=O)Nc2ccc(Br)cc2)n1N	none (no result: Sa growth inh)
CCOC(=O)C1CCN(C(=O)c2ccc(NS(=O)(=O)c3ccc(OCC)cc3)cc2)CC1	none
CO[C@@]1(NC(=O)CSCC#N)C(=O)N2C(C(=O)O)=C(CSc3nnnn3C)CSC21 (some centres undefined)	Sa growth inh -0.6 (no result: S aureus helic)
N#CC(C1=NS(=O)(=O)c2ccccc21)c1nc2ccccc2n1Cc1ccccc1 (centres undefined)	none
CCc1c(C)sc2c1CCN(Cc1ccc(C#N)cc1)C2c1ccccc1 (centres undefined)	none (no result: S aureus helic)
CCC(=O)Nc1nc2ccccc2s1	none
Cc1ccc(NC(=O)c2ccc(CNS(=O)(=O)c3ccc4c(c3)C(C)(C)C(=O)N4C)cc2)cc1C	none (no result: S aureus helic)
Cc1c(C(=O)NCCCN2CCOCC2)cc(-c2ccccc2)n1-c1ccccc1	none (no result: S aureus helic)
O=C1OC2(O)c3ccccc3C(=O)N2c2ccccc21 (centres undefined)	none
CCN1C(C(=O)c2ccccc2)=C(OC(=O)c2ccco2)c2ccccc2S1(=O)=O	Sa growth inh 6.2
CC(=O)N1CCN(C(=O)Nc2c[nH]c3ccccc23)CC1	Sa growth inh 6.1
COc1ccc(Cc2nnc3n2N=C(c2ccc(CNC(C)=O)o2)CS3)cc1	none
CCN1/C(=C/c2scc[n+]2C)C=C(C)c2cc(OC)c3ccccc3c21	Sa growth inh -1.3
CCOc1ccccc1NC(=O)CCc1nnc2ccc(N3CCN(C)CC3)nn12	none
COc1ccc(S(=O)(=O)N(C)C2(C)CCS(=O)(=O)C2)cc1C (centres undefined)	none
c1csc(-c2nc(NC3=NCCCCC3)sc2-c2cccs2)c1	none
N#C/C(=C\c1ccccc1)C(=O)Nc1cccc2c(=O)[nH][nH]c(=O)c12	none
CC(=O)N1CCN(c2ccc(OCC3CO[C@](Cn4ccnc4)(c4ccc(Cl)cc4Cl)O3)cc2)CC1 (some centres undefined)	Sa growth inh 2.6 (no result: S aureus helic)
CCOc1cccc(OCC)c2c(C)nc(C)c1-2	none
COc1cc(C(=O)N(Cc2ccco2)Cc2ccccc2F)cc(OC)c1OC	none
CCN1CCOC(=O)C1CC(=O)Nc1ccccc1C(F)(F)F (centres undefined)	Sa growth inh 30 (no result: S aureus helic)
O=C(Nc1c[nH]c2ccccc12)N1CCCc2ccccc21	none
Cc1noc(C)c1NC(=O)Nc1cc(C(F)(F)F)cc(C(F)(F)F)c1	Sa growth inh 5.2
COc1nc(OC)nc(N2CCN(c3cc(C)ccc3C)CC2)n1	none
CCOc1ccc(NC(=O)N2CCN(c3ccc(Cl)c(Cl)c3)CC2)cc1	none (no result: S aureus helic)
CC1=NN(c2cccc(SC(F)F)c2)C(=O)C1	none
CO/N=C(/C(=O)NC1C(=O)N2C(C(=O)O)=C(COC(N)=O)CSC12)c1ccco1 (centres undefined)	Sa growth inh -1.0 (no result: S aureus helic)
O=C(CN1C(=O)c2ccccc2C1=O)c1ccc(Cl)cc1	none
COc1ccc(-c2noc(COC(=O)c3c4ccccc4cc4ccccc34)n2)c(OC)c1	none
O=C1C2SCCN2C(=S)N1c1cccc(C(F)(F)F)c1 (centres undefined)	Sa growth inh 45.8 (no result: S aureus helic)
Cc1ccc(NC(=O)c2sc(=S)n3c2[nH]c(=O)c2ccccc23)c(C)c1	Sa growth inh 4.6 (no result: S aureus helic)
CN1CCN(NC(=O)Cc2cccs2)CC1	none
CCN(CC)S(=O)(=O)c1ccc(NC(=O)/C=C/c2ccc(F)cc2)cc1	none
O=C1C(=O)N(CO)C(c2ccccc2)/C1=C(\O)c1ccccc1 (centres undefined)	none
O=C(Nc1cccc(Br)c1)Nc1nc2c(s1)CCCCCC2	Sa growth inh 37 (no result: S aureus helic)
CCOc1cc(/C=C2/SC(=N)N(c3nccs3)C2=O)ccc1OCCN1CCOCC1	Sa growth inh 8.0
O=C(O)/C(=C\c1ccncc1)c1ccc(S(=O)(=O)N2CCCCC2)s1	none
CS(=O)(=O)c1ncc(Cl)c(C(=O)N2CCN(C(c3ccccc3)c3ccccc3)CC2)n1	Sa growth inh 4.2
CN1C(=O)/C(=C\C(=O)c2cccs2)c2ccccc21	Sa growth inh 2.9
CC(C(=O)NC(N)=O)N1CCc2ccccc21 (centres undefined)	none
CC[C@H]1OC(=O)[C@H](C)[C@@H](O[C@H]2C[C@@](C)(OC)[C@@H](O)[C@H](C)O2)[C@H](C)[C@@H](O[C@@H]2O[C@H](C)C[C@H](N(C)C)[C@H]2O)[C@](C)(O)C[C@@H](C)CN(C)[C@H](C)[C@@H](O)[C@]1(C)O	Sa growth inh -0.9 (no result: S aureus helic)
CC(=O)O/N=C1/SC(=Nc2ccc(Cl)cc2)C2=C1N(C)CC2	none (no result: Sa growth inh)
Cc1sc2nc(CSc3nc4ccccc4n3CC(C)C)[nH]c(=O)c2c1C	none
O=c1oc2ccccc2c(O)c1Cc1cc(Cl)c2cccnc2c1O	none
O=C(O)CCCOc1ccc2c(c1)OCO2	none
C/C(=N\N=C(N)N)c1ccco1	none
O=C(OC[C@@H]1CCCN2CCCCC12)c1ccccc1 (some centres undefined)	none
Cc1cccc(NC(=O)c2c(NC(=O)C(F)(F)F)sc3c2CCCCC3)c1	none (no result: S aureus helic)
O=C(NCCN1CCOCC1)Nc1c[nH]c2ccccc12	Sa growth inh 3.2
